Source: PubChem BioAssay
MPTP block: blocks calcium-induced mitochondrial swelling. actives 1.4% (n = 360,000). inhibition, % at 10 µM. AID 602449. isolated mouse mitochondria, Ca2+ swelling absorbance, 30 min;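 active = inhibition of 50% or more, scaled per plate between neutral and stimulator controls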;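 also: 0% = DMSO wells given calcium and 100% = 1 mM EGTA wells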
NR3A LBD binder: NR3A (human) ligand-binding domain modulation. actives 2.5% (n = 340,000). Tm shift relative to glycine control, % at 25 µM. NR3A LBD differential scanning fluorimetry, Tm shift; 0% = protein alone, 100% = glycine-bound protein. AID 1259313;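 active = melting temperature shift of at least 10% of the positive control shift, at one fixed dose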
rCAG RNA binder: r(CAG) repeat RNA binding; TO-PRO-1 dye displacement fluorescence; inhibition, % at 3 µM; actives 1.3% (n = 370,000); AID 651821;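 active = inhibition above the plate cutoff, the mean of all test compounds on that plate plus 3 SD, cut at about 35% in these data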;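 also: 0% = DMSO alone and 100% = 100 µM mitoxantrone as full dye displacement; higher means more dye released from RNA so lower well fluorescence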
Myeloid diff MLP: promotes myeloid progenitor differentiation; ER-HoxA9 myeloid progenitors, lysozyme-GFP differentiation, flow cytometry; calls only at 10 µM; actives 1% (n = 360,000); AID 624256;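 active = normalized GFP-positive differentiation at or above the plate's own cutoff, the solvent-only control mean plus 3 SD; inconclusive = no clear call, values can overlap the other calls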;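 also: cells exposed to compound for four days before flow analysis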
FAS-TE inh: FAS thioesterase (human) inhibition; P49327; recombinant FAS-TE, OMFH fluorogenic substrate, fluorescence endpoint; inhibition, % at 15 µM; actives 0.67% (n = 360,000);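 active = compounds whose normalised, plate-corrected inhibition of enzyme fluorescence in the single-dose primary screen is 50% or more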;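 also: 0% = DMSO with enzyme and 100% = substrate without enzyme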
FAS-TE conf: FAS thioesterase (human) inhibition, confirmation. shares compounds with FAS-TE inh. recombinant FAS-TE, OMFH fluorogenic substrate, fluorescence. inhibition, % at 15 µM. actives 45% (n = 2,300). AID 624325;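 active = compounds inhibiting the enzyme by at least 50% at 15 µM in any one of the replicates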;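 also: 0% = enzyme with DMSO only and 100% = wells lacking enzyme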
Rh123 counter: mitochondrial membrane potential, counter-screen | shares compounds with MPTP block | isolated mitochondria, Rhodamine 123 fluorescence | inhibition, % at 10 µM | actives 78% (n = 5,000); in the data active = inhibition above about 22%;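 also: 0% = DMSO vehicle and 100% = positive control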
rCAG bind conf: r(CAG) RNA repeat binding, confirmation | inhibition, % at 3 µM | AID 652065 | TO-PRO-1 dye displacement fluorescence | actives 70% (n = 4,300) | shares compounds with rCAG RNA binder;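 active = inhibition above a per-plate cutoff, the mean inhibition of sample wells plus 3 SD, cut at about 35% in these data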;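 also: loss of TO-PRO-1 fluorescence as compound displaces dye from 1x1 AA loop RNA; 0% = DMSO only wells and 100% = 100 µM mitoxantrone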
DNA CAG counter: counter-screen for rCAG RNA binders: DNA CAG dye complex inhibitors | d(CAG) DNA oligo TO-PRO-1 dye displacement, fluorescence | shares compounds with rCAG RNA binder | inhibition, % at 3 µM | actives 94% (n = 4,300);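 active = inhibition above its plate's cutoff, the mean test-well inhibition plus 3 SD, cut at about 4.8% in these data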;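 also: 0% = DNA dye mix with DMSO and 100% = 100 µM mitoxantrone; hits displace the dye from DNA and so lower well fluorescence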
dCAG dye DR: disrupts DNA CAG TO-PRO-1 complex in dose response; shares compounds with rCAG RNA binder; DNA CAG/GTC duplex TO-PRO-1 dye displacement fluorescence; IC50, µM; actives 20% (n = 250); AID 686960; in the data active = IC50 below about 10 µM
An asterisk follows results filed as active; i = inactive; ? = inconclusive; . = no result shown. Compounds with a hit are over-represented: about 5.7% of the library has one in this group of screens.

SMILES	MPTP block	NR3A LBD binder	rCAG RNA binder	Myeloid diff MLP	FAS-TE inh	FAS-TE conf	rCAG bind conf	DNA CAG counter	others
CCN1C(=O)/C(=C2\SC(=S)N(c3c(C)n(C)n(-c4ccccc4)c3=O)C2=O)c2ccccc21	3	2	4	i	-4	.	.	.
O=[N+]([O-])c1ccc(S(=O)(=O)Nc2ccc(-c3ccccc3)cc2)cc1	23	.	45*	i	70*	70*	35*	8.7*
Cn1c(=O)c(C#N)c(-c2ccc(F)cc2)c2cc(C(=O)c3cc(Cl)cc(Cl)c3O)cnc21	95*	12*	75*	i	54*	27	83*	41*	Rh123 counter=60*
Cc1nc2ccc(NC(=O)c3cc([N+](=O)[O-])cc([N+](=O)[O-])c3Cl)cc2s1	7	18*	94*	i	70*	89*	55*	22*
O=C(CCl)Nc1cn(-c2ccccc2)nc1-c1ccc(F)cc1	-6	1	-2	i	15	.	.	.
Cc1ccc2c(c1)c1ccc3c(c1n2C)C(=O)C=CC3=O	0	-7	51*	?	54*	10	13	9.6*
O=[N+]([O-])c1ccc(Cl)c(S(=O)(=O)Nc2cccc(-c3ccc(N4CCCC4)nn3)c2)c1	-1	16*	47*	i	58*	66*	52*	18*
CC(C)(C)c1ccc(OCCSc2nc3ccccc3n2CC(=O)O)cc1	0	8	39*	i	78*	87*	43*	11*
CCN(CC)S(=O)(=O)c1ccc(C)c(NC(=O)CNc2cccc(S(=O)(=O)N3CCOCC3)c2)c1	0	1	2	i	0	.	.	.
Cc1coc2c1C(=O)C(=O)c1c-2ccc2c1CCCC2(C)C	19	-10	43*	i	58*	22	23	13*
O=[N+]([O-])c1ccc(-c2nc(Nc3cccc(O)c3)c3ccccc3n2)cc1	3	30*	48*	i	56*	54*	28	13*
CCCCCCCCN1C(=O)[C@@H](CC(=O)N2CCN(C(=O)c3ccco3)CC2)C[C@@]2(C(=O)OC)C1=C[C@H](C(C)C)O[C@@H]2C1CC1	.	.	7	.	.	.	.	.
CC(/C=C1\SC(=S)N(c2ccc(C(=O)O)cc2)C1=O)=C\c1ccccc1	32	4	55*	i	90*	14	84*	52*
CC(=O)c1c(NCc2ccccc2)nc(=O)n(-c2ccccc2)c1C	1	0	-1	i	-5	.	.	.
COc1ccc(C(C)=NNc2ccc([N+](=O)[O-])cc2S(=O)(=O)Nc2ccccc2C(=O)O)c(OC)c1	86*	9	77*	i	71*	68*	93*	78*	Rh123 counter=38*
Cc1ccc([N+](=O)[O-])cc1S(=O)(=O)Nc1ccc(-c2ccc(N3CCCC3)nn2)cc1	-2	5	37*	i	54*	51*	43*	16*
Oc1ccc(Cl)cc1Sc1cc(Cl)ccc1O	70*	25*	38*	i	88*	98*	43*	12*	Rh123 counter=68*
Cc1cc(C)c(Nc2cc(S(=O)(=O)O)c(N)c3c2C(=O)c2ccccc2C3=O)c(C)c1	20	547*	94*	i	75*	46	93*	79*
O=[N+]([O-])c1cc(S(=O)(=O)Nc2cccc(C(F)(F)F)c2)ccc1-n1nnc2ccccc21	92*	19*	78*	i	66*	80*	69*	33*	Rh123 counter=84*
COc1ccc(CNc2nc(-c3ccccc3)nc3ccccc23)cc1OC	2	5	3	i	16	.	.	.
Cc1cccc2cc(/C=N/Nc3ccc(C(=O)O)cc3)c(Cl)nc12	0	-4	47*	i	54*	50*	43*	11*
CS(=O)(=O)c1ccc(-c2csc(C(O)(c3ccccc3)C(F)(F)F)n2)cc1 (stereo not drawn)	0	.	2	i	32	.	.	.
Cc1nn(C)c(C)c1S(=O)(=O)NCCc1ccc(Cl)cc1	-4	-3	0	i	-4	.	.	.
Cc1c([N+](=O)[O-])cc(S(=O)(=O)Nc2ccc(-c3ccc(N4CCCC4)nn3)cc2)cc1[N+](=O)[O-]	0	3	56*	i	87*	90*	65*	28*
CCCCCCCCCCCCCCCCCCNc1ccn(C2OC(COP(=O)(O)OCC3OC(n4cc(F)c(=O)[nH]c4=O)CC3O)C(O)C2O)c(=O)n1 (stereo not drawn)	-7	0	55*	?	55*	27	61*	36*
SMILES	MPTP block	NR3A LBD binder	rCAG RNA binder	Myeloid diff MLP	FAS-TE inh	FAS-TE conf	rCAG bind conf	DNA CAG counter	others
O=C1c2cccc3c(N4CCCCC4)ccc(c23)C(=O)N1CCO	0	2	-52	i	-59	.	.	.
O=[N+]([O-])c1ccc(Cl)c(S(=O)(=O)Nc2ccc(-c3ccc(N4CCCC4)nn3)cc2)c1	0	4	47*	i	67*	27*	39*	12*
CCOC(=O)Cn1c(=N)n(CCOc2ccc(Br)cc2)c2ccccc21	3	1	11	i	-2	.	.	.
O=C1CC(NS(=O)(=O)c2ccc([N+](=O)[O-])cc2)CN1c1cccc(F)c1 (stereo not drawn)	-2	4	1	i	8	.	.	.
COc1ccc(C(=O)O)cc1NC(=S)NC(=O)c1ccc(-c2ccc(Cl)cc2)o1	0	-6	40*	i	58*	66*	72*	32*	dCAG dye DR=7.7*
c1csc(-c2noc(CN3CCc4sccc4C3)n2)c1	0	-1	1	i	-2	.	.	.
O=C(CN1CCN(C(=O)c2cc(C3CC3)nn2-c2ccccc2)CC1)Nc1ccc(F)cc1	1	.	-2	i	-6	.	.	.
CC1(C)Nc2ccccc2N(CC(=O)N2CCCCC2)C1=O	-1	-5	1	i	-4	.	.	.
COc1ccccc1Nc1nnc(SCC(=O)NC(=O)Nc2ccc3c(c2)OCCO3)s1	4	-6	1	i	-2	.	.	.
CCN(CC)c1ccc(NC(=O)c2ccc(S(=O)(=O)N3CCOCC3)cc2)cc1	-1	-2	2	i	4	.	.	.
CCOC(=O)c1sc(N2C(=O)C(O)=C(C(=O)c3ccco3)C2c2ccc([N+](=O)[O-])cc2)nc1C (stereo not drawn)	7	-5	80*	i	56*	73*	85*	55*
CN1CCN(NS(=O)(=O)c2ccc(Cl)cc2)CC1	1	2	-1	i	-5	.	.	.
